Some test systems named below: HCT-15 colon; HT29 colon; SNB-75 CNS; SNB-19 CNS; U251 CNS; PC-3 prostate; SK-MEL-5 melanoma; UACC-62 melanoma; LOX IMVI melanoma; SK-MEL-28 melanoma; SK-MEL-2 melanoma; EKVX NSCLC; SN12C renal; UO-31 renal; TK-10 renal; ACHN renal; CAKI-1 renal; A498 renal; CCRF-CEM leukemia; MOLT-4 leukemia.
Holding throughout (assay): NCI-60 one-dose screen, 48 h (100 = growth as untreated, 0 = no growth, -100 = all killed)
Common to all, as to settings: 10 µM unless noted

Molecules are shown by their SMILES. This is part of a sample that, as a whole, favours compounds with a hit. Of some 83,000 tested, about 20% had one in any assay.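 Treatment: one concentration, 48 hours, 96-well format. Scoring: percent growth, with anything below 10 considered active.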 A number with no mark means an inactive call. Calls of active or inactive are those of the source.

As to `COCCNC(=O)Cc1cc(-c2ccc(Cl)cc2)n(-c2ccccc2)c1C`, the growth in the experiment with HCT-15 colon is 81.8%; with HT29 colon, 84.8%; in the experiment with SNB-75 CNS it was 68.5%; in the experiment with SNB-19 CNS, 79.2%; with U251 CNS, 84.5%; in the experiment with PC-3 prostate it was 81%. Also, the growth in the experiment on SK-MEL-5 melanoma was 79.3%; with UACC-62 melanoma it was 59.4%; with LOX IMVI melanoma it was 85.5%; with SK-MEL-28 melanoma, 103%; in the experiment with SK-MEL-2 melanoma it was 90.7%; in the experiment with EKVX NSCLC, 85.4%. Further, the growth was 87.6% in the experiment on SN12C renal; 71.1% with UO-31 renal; 95.3% in the experiment with TK-10 renal; 92.5% in the experiment on ACHN renal; 73.5% with CAKI-1 renal; 89.9% with A498 renal. Besides, the figures for the growth in the experiment with CCRF-CEM leukemia and in the experiment on MOLT-4 leukemia were 88.1% and 90%, respectively.
Take `CC(=O)Oc1ccccc1C(=O)N(Cc1ccc2c(Cl)cc(Cl)c(O)c2n1)c1ccccc1`: the growth was 23.8% in the experiment on HCT-15 colon; 89.4% in the experiment on HT29 colon; 51.2% with SNB-75 CNS; 42% in the experiment on SNB-19 CNS; 27.6% in the experiment on U251 CNS; 34% in the experiment on PC-3 prostate. The growth with SK-MEL-5 melanoma is 41.5%; in the experiment with UACC-62 melanoma, 29.3%; in the experiment with LOX IMVI melanoma, 38.5%; in the experiment with SK-MEL-28 melanoma it was 58.3%; in the experiment with SK-MEL-2 melanoma it was 66.7%; in the experiment on EKVX NSCLC it was 37.4%. In addition, the growth is 46.8% in the experiment with SN12C renal; 29.9% with UO-31 renal; 81.3% in the experiment on TK-10 renal; 33.8% with ACHN renal; 38.9% in the experiment on CAKI-1 renal; 57.6% in the experiment on A498 renal. For the same compound, the growth in the experiment with CCRF-CEM leukemia is 31.3%; in the experiment with MOLT-4 leukemia, 38.7%.
Regarding `Cc1cc(N2CCOCC2)nc(N(CCCNc2ccnc3cc(Cl)ccc23)Cc2ccc3c(c2)OCO3)n1`, the growth was -31.6% (active) in the experiment on HCT-15 colon; -61% (active) with HT29 colon; -43.3% (active) with SNB-75 CNS; 40.6% with SNB-19 CNS; -47.6% (active) in the experiment on U251 CNS; 15.9% in the experiment with PC-3 prostate. Besides, the growth with SK-MEL-5 melanoma was -37.2% (active); in the experiment on UACC-62 melanoma, -18.4% (active); in the experiment with LOX IMVI melanoma, -90.8% (active); in the experiment on SK-MEL-28 melanoma, -42.6% (active); in the experiment on SK-MEL-2 melanoma, -18.5% (active); with EKVX NSCLC, 3.49% (active). Besides, the growth in the experiment on SN12C renal is 21%; with UO-31 renal, -32.3% (active); in the experiment with TK-10 renal it was -66% (active); with ACHN renal it was -86.2% (active); with CAKI-1 renal, 35.2%; in the experiment with A498 renal it was -31.5% (active). The growth was -5.56% (active) in the experiment with CCRF-CEM leukemia and -36.2% (active) in the experiment with MOLT-4 leukemia.
For the compound `C=CCNc1ccc2c3c(cccc13)C(=O)N(CC=C)C2=O`, the growth with HCT-15 colon was 97.4%; in the experiment on HT29 colon, 105%; in the experiment on SNB-75 CNS it was 90.4%; with SNB-19 CNS, 100%; in the experiment with U251 CNS it was 103%; in the experiment with PC-3 prostate, 69.3%. The growth in the experiment on SK-MEL-5 melanoma was 88.9%; in the experiment on UACC-62 melanoma, 75.8%; in the experiment with LOX IMVI melanoma, 92%; in the experiment on SK-MEL-28 melanoma, 103%; in the experiment on SK-MEL-2 melanoma it was 116%; with EKVX NSCLC it was 99.2%. For the same compound, the growth was 97.6% in the experiment with SN12C renal; 71.5% in the experiment on UO-31 renal; 97.3% in the experiment with TK-10 renal; 84.3% in the experiment on ACHN renal; 72.9% with CAKI-1 renal; 89.7% with A498 renal. Further, the growth with CCRF-CEM leukemia was 83%; in the experiment with MOLT-4 leukemia, 93.8%.
For the compound `Nc1ncc(-c2ccc3ncnc(N4CCc5cc(F)c(Cl)cc54)c3c2)cn1`, the growth in the experiment with HCT-15 colon is 44.2%; in the experiment with HT29 colon it was 41.8%; in the experiment with SNB-75 CNS it was -6.4% (active); with SNB-19 CNS, 59.6%; in the experiment on U251 CNS it was 54.8%; with PC-3 prostate, 28.3%. Moreover, the growth in the experiment on SK-MEL-5 melanoma was 59.9%; in the experiment with UACC-62 melanoma, 23.8%; in the experiment with LOX IMVI melanoma, 37.6%; in the experiment with SK-MEL-28 melanoma, 65.1%; in the experiment on SK-MEL-2 melanoma it was 66.7%; in the experiment with EKVX NSCLC, 15.7%. The growth in the experiment on SN12C renal is 26%; in the experiment on UO-31 renal, 14.4%; in the experiment on TK-10 renal, 21.8%; with ACHN renal, 20.5%; with CAKI-1 renal, 15.7%; in the experiment with A498 renal it was -29.5% (active). Further, the growth was 22% in the experiment on CCRF-CEM leukemia and 17.3% in the experiment with MOLT-4 leukemia.
Take `O=C1c2c(c3c4cc(F)ccc4oc3c3[nH]c4ccccc4c23)C(=O)N1O`: the growth in the experiment on HCT-15 colon was 33.2%; in the experiment on HT29 colon it was 31.4%; in the experiment with SNB-75 CNS, 10.3%; in the experiment with SNB-19 CNS it was 26.7%; in the experiment on U251 CNS, 24.5%; with PC-3 prostate, 32.3%. In addition, the growth in the experiment on SK-MEL-5 melanoma is -30% (active); in the experiment with UACC-62 melanoma it was 3.37% (active); in the experiment on LOX IMVI melanoma, -25.3% (active); with SK-MEL-28 melanoma, 29%; in the experiment with SK-MEL-2 melanoma it was 78%; in the experiment on EKVX NSCLC, 62.3%. The growth in the experiment on SN12C renal is 28.1%; in the experiment with UO-31 renal, 8.37% (active); in the experiment with TK-10 renal, 102%; with ACHN renal, 0.963% (active); with CAKI-1 renal it was 16.9%; in the experiment with A498 renal, -6.56% (active). For the same compound, the growth in the experiment on CCRF-CEM leukemia was 5.67% (active); with MOLT-4 leukemia, -22.5% (active).
In the case of `C#Cc1cccc(Nc2ncnc3ccc(-c4cnc(Cl)c(NS(C)(=O)=O)c4)cc23)c1`, the growth in the experiment on HCT-15 colon was -32.2% (active); in the experiment on HT29 colon it was -21.1% (active); with SNB-75 CNS, -21.8% (active); with SNB-19 CNS, -24.3% (active); in the experiment with U251 CNS, -61.6% (active); in the experiment with PC-3 prostate it was -7.01% (active). The growth in the experiment with SK-MEL-5 melanoma is -95.6% (active); in the experiment with UACC-62 melanoma, -67.9% (active); in the experiment with LOX IMVI melanoma, -53.4% (active); in the experiment on SK-MEL-28 melanoma, -12.1% (active); in the experiment on SK-MEL-2 melanoma, -73.6% (active); in the experiment on EKVX NSCLC, -46.3% (active). The growth is 3.41% (active) in the experiment with SN12C renal; -80.8% (active) in the experiment on UO-31 renal; -72.8% (active) in the experiment with TK-10 renal; 13.4% in the experiment with ACHN renal; -31.9% (active) with CAKI-1 renal; -76.8% (active) with A498 renal. The growth in the experiment with CCRF-CEM leukemia is 7.99% (active); in the experiment on MOLT-4 leukemia, -11.7% (active).
Regarding `COc1ccc(/C(C)=C(\c2ccc(Cl)cc2)c2ccc(OCCCN(C)C)cc2)cc1`, the growth is 20.4% in the experiment on HCT-15 colon; 1.29% (active) in the experiment on HT29 colon; 97.2% in the experiment with SNB-75 CNS; 73.8% with SNB-19 CNS; 41% in the experiment with U251 CNS; 68.2% in the experiment on PC-3 prostate. Moreover, the growth was 37.8% in the experiment with SK-MEL-5 melanoma; 83.9% in the experiment on UACC-62 melanoma; 22.1% in the experiment on LOX IMVI melanoma; 75.1% in the experiment on SK-MEL-28 melanoma; 90.4% in the experiment on SK-MEL-2 melanoma; 88.6% in the experiment with EKVX NSCLC. The growth in the experiment with SN12C renal is 79.9%; in the experiment with UO-31 renal, 64.5%; in the experiment on TK-10 renal it was 94.7%; in the experiment with ACHN renal, 91.9%; in the experiment on CAKI-1 renal, 67.1%; in the experiment on A498 renal, 93.4%. Moreover, the growth with CCRF-CEM leukemia was 53.1%; with MOLT-4 leukemia, 55.8%.

Values taken from PubChem BioAssay (NCI).
